Records with an inconclusive call do not appear. Unmarked numbers belong to inactive results. Active and inactive are the calls of the source. Calls come from the whole dose curve; as a rule, active = well fitted inhibition curve with a large enough effect; inconclusive = small, poorly fitted or top-dose-only effect; inactive = flat fitted curve, though single readings scatter. Where a SMILES comes first, the peptide text is derived from it. [ ]: non-standard residue; d: D form. Hyp = O=C(O)[CH]1C[CH](O)CN1; Phe(ol) = N[CH](CO)Cc1ccccc1; Iva = CC[C](C)(N)C(=O)O; Aib = CC(C)(N)C(=O)O
Assay: P-glycoprotein substrates identified in KB-8-5-11 adenocarcinoma cell line, qHTS therapeutic library screen (AID 1346987); note: nearly all actives have a fitted effect of over 65% in size
Settings: KB-8-5-11 (P-gp overexpressing) viability, CellTiter-Glo, 72 h; series mostly up to 44.5 µM; activity change, negative = cytotoxicity: at the top concentration
Outline: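 Steps: plate 500 KB-8-5-11 cells/well in DMEM + 10% FCS (colchicine removed); pin compounds in dose-response; incubate 72 h, 37 degree C, 5% CO2; add CellTiter-Glo, 5 min; read luminescence.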
% is set by controls: 0 for no effect and ±100 for the full control effect; potency is the fitted concentration of half-maximal effect.

| SMILES | activity change, negative = cytotoxicity | Potency | outcome |
| --- | --- | --- | --- |
| Fc1ccc(-c2nc(-c3c(F)cccc3F)[nH]c2-c2ccncc2)cc1 | -2.52% |  |  |
| CN(C)CC1CCn2c(c(C3=C(c4cn(C)c5ccccc45)C(=O)NC3=O)c3ccccc32)C1 (stereo not drawn) |  | 16.4 µM (active) |  |
| C[C@H]1CO[C@@H]2Cn3cc(C(=O)NCc4ccc(F)cc4F)c(=O)c(O)c3C(=O)N12 | -20.1% |  |  |
| COc1cc(O)cc(OC2OC(CO)C(O)C(O)C2O)c1 (stereo not drawn) |  |  | inactive |
| COC(=O)C[C@](O)(CCCC(C)(C)O)C(=O)O[C@@H]1C(OC)=CC23CCCN2CCc2cc4c(cc2[C@H]13)OCO4 (stereo partly drawn) |  | 13 µM (active) |  |
| CC(=O)OC(C)(C)/C=C/C(=O)C(C)(O)C1C(O)CC2(C)C3CC=C(C(C)(C)C(=O)O)C(CC(=O)O)C3(C)C(=O)CC12C (stereo not drawn) | -17.2% [at 17.3 µM] |  |  |
| C=CC1(C)CC(O)C(C(=C)C(=O)OC)C(O)C1C(=C)CO (stereo not drawn) | -1.93% |  |  |
| N#Cc1cc(C2=Nc3ccc(Br)cc3NC(=O)C2)ccn1 | 9.82% |  |  |
| CC(C)n1cnc2c(-c3cnc(N)nc3)nc(N3CCOCC3)nc21 |  | 0.709 µM (active) |  |
| C=CCC1=C[C@]2(OC)[C@H](C)[C@@H](c3ccc4c(c3)OCO4)O[C@]2(OC)CC1=O | -18.8% |  |  |
| C=C(C)C1CC(O)C(C)C12CC(O)C1(C)OC1C2O (stereo not drawn) |  | 3.66 µM (active) |  |
| CN(C)C(=O)NC1(c2ccccc2)CCN(CCC[C@]2(c3ccc(Cl)c(Cl)c3)CCCN(C(=O)c3ccccc3)C2)CC1 |  | 18.4 µM (active) |  |
| CN1CCC(NC(=O)c2cc(-c3c(O)cc(O)cc3Oc3ccc([N+](=O)[O-])cc3)on2)CC1 |  | 11.6 µM (active) |  |
| COc1ccc2cc(-c3cc(-c4cc(Cl)cc(Cl)c4)nn3C(C)c3ccc(C(=O)NCCC(=O)O)cc3)ccc2c1 (stereo not drawn) | -11.7% |  |  |
| CNCCN1CCC(c2cc(CN(C)C(=O)c3cccc(Oc4ccccc4)c3)ccn2)CC1 |  |  | inactive [at 17.3 µM] |
| CN(C)CCOc1cc(NS(=O)(=O)c2c(Cl)cc(C(F)(F)F)cc2Cl)ccc1Cl | -28.9% |  |  |
| O=[N+]([O-])c1cn2c(n1)OC[C@@H](OCc1ccc(-c3ccc(OC(F)(F)F)cc3)nc1)C2 | -4.02% |  |  |
| Cc1cc(OCCCS(C)(=O)=O)cc(C)c1-c1cccc(COc2ccc3c(c2)OCC3CC(=O)O)c1 (stereo not drawn) | -14.9% |  |  |
| CC(=O)O[C@H]1C[C@@](O)(C(C)C)[C@@H]2[C@@H](OC(=O)c3ccc(O)cc3)CC(C)=CC[C@@]12C | -19% [at 17.3 µM] |  |  |

| SMILES | activity change, negative = cytotoxicity | Potency | outcome |
| --- | --- | --- | --- |
| CC(=O)O[C@H]1[C@@]2(O)C[C@H](C)[C@H](OC(=O)c3ccccc3)[C@@H]2[C@@H](OC(=O)CO)[C@]2(OC(C)=O)C[C@H]3C(=O)C(C)(C)C[C@@H]3[C@@]1(C)[C@H]2OC(C)=O | -7.07% [at 17.3 µM] |  |  |
| COC(C)(C)CCn1nc(Nc2c(C)cccc2C)c2cnc(Nc3ccc(OCCN4CCCC4)c(F)c3)nc21 |  | 20.6 µM (active) |  |
| COC(=O)c1ccnc(-c2cc(C(=O)Nc3ccc(C4(N)CC4)cc3)ccn2)c1 | -4.31% |  |  |
| Cc1ccc(-c2cn3c4c(sc3n2)CCCC4)cc1 | -19% |  |  |
| CCC(C)(NC(=O)C(CCC(N)=O)NC(=O)C1CC(O)CN1C(=O)C(C)(C)NC(=O)C(C)(C)NC(=O)C(CC(C)C)NC(=O)CNC(=O)C(NC(=O)C(C)(C)NC(=O)C(C)(C)NC(=O)C(C)(C)NC(=O)C(Cc1ccccc1)NC(C)=O)C(C)C)C(=O)N1CC(O)CC1C(=O)NC(C)(C)C(=O)NC(CO)Cc1ccccc1 (stereo not drawn) (Ac-F[Aib][Aib][Aib]VGL[Aib][Aib][Hyp]Q[Iva][Hyp][Aib][Phe(ol)]; configuration not given here) | -10.8% [at 9.29 µM] |  |  |
| COc1cc2nc(N3CCN(C(=O)c4ccco4)C4CCCCC43)nc(N)c2cc1OC (stereo not drawn) |  | 14.6 µM (active) |  |
| C[C@@]12C(=O)N(c3ccc(C(=O)Nc4cccc5cccnc45)cc3)C(=O)[C@@H]1[C@@H]1C=C[C@H]2C1 | -23.8% |  |  |
| CN(C)C(=O)Nc1cccc(-c2ccc(N(C)C)cc2)c1 | -5.76% |  |  |
| C[C@@H]1O[C@@H](O[C@H]2[C@H](OC(=O)[C@]34CCC(C)(C)C[C@H]3C3=CCC5[C@@]6(C)C[C@H](O)[C@H](O[C@@H]7O[C@H](CO)[C@@H](O)[C@H](O)[C@H]7O)[C@](CO)(C(=O)O)C6CC[C@@]5(C)[C@]3(C)C[C@H]4O)OC[C@H](O)[C@@H]2O)[C@H](O)[C@H](O)[C@H]1O[C@@H]1OC[C@@H](O)[C@H](O[C@@H]2OC[C@](O)(CO)[C@H]2O)[C@H]1O (stereo partly drawn) |  | 2.45 µM (active) |  |
| C/C=C(/C)C(=O)OC1CC(C)(C)CC2C3=CCC4C5(C)CCC(O[C@@H]6O[C@H](C(=O)O)[C@@H](O)[C@H](O)[C@H]6O[C@@H]6O[C@H](CO)[C@H](O)[C@H](O[C@@H]7OC[C@H](O)[C@H](O)[C@H]7O[C@@H]7O[C@H](CO)[C@@H](O)[C@H](O)[C@H]7O)[C@H]6O)C(C)(C)C5CCC4(C)C3(C)C(O)C(O)C12CO (stereo partly drawn) | -17.3% [at 9.29 µM] |  |  |
| O=C(Nc1ccc(N(Cc2ccsc2)C(=O)Cn2nnc3ccccc32)cc1)C1CC1 | -25.3% |  |  |
| O=C(NO)c1ccc(CC(=O)N(CCO)c2ccccc2)cc1 |  |  | inactive |
| C[C@H]1C[C@H]2[C@@H]3CCC4=CC(=O)C=C[C@]4(C)[C@@]3(F)[C@@H](O)C[C@]2(C)[C@@]1(O)C(=O)CCl | -24.6% |  |  |
| C/C=C(\C)C(=O)O[C@H]1C[C@](C)(O)[C@H]2CC=C(C)[C@H]2[C@@H]2OC(=O)[C@H](C)[C@H]21 | -20.4% |  |  |
| COc1ccc(C2(N(C)C(=O)c3ccc(NC(=O)c4ccco4)cc3)CCOCC2)cc1 | -18.8% |  |  |
| O=S1(=O)CCN(Cc2cc(NCC3CCOCC3)c3[nH]c(-c4ccccc4)cc3c2)CC1 | -14.6% |  |  |
| COc1c2c(nc3occc13)C(CC=C(C)C)(OC)C(O)CC2 (stereo not drawn) | -23% |  |  |
| CC1CC(=O)C2=C(C1)C1OC1C1(O)C2C(=O)c2cccc(O)c2C1O (stereo not drawn) |  |  | inactive |
| COc1ccc(C#Cc2ccc(C(=O)N3CCC[C@@H](O)C3)c(F)c2)cc1 | -33.3% |  |  |

From PubChem BioAssay (NCATS)
